“And” between values parts separate entries of the source, which are not always exact repeats. Equal entries are not always repeated. The source made the active and inactive calls.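 Rule for the calls, unless noted: active = mean z-score across replicates of 1.96 or higher in either the MELAS or the Rieske mutant cell line; inactive = the rest.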
Key:
[1] = sensitizers of A549 cells to miR-34 induction, primary screen, imaging, A549 dox-inducible miR-34, nuclei and caspase counts (AID 1347080;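 active = compounds whose cell count with miR-34 switched on is under 0.7 times the count with it off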); details: A549 miR-34 inducible, Hoechst nuclei count, 48 h
[2] = survival rescue of mitochondrial mutant cells in low glucose, primary screen, MELAS cybrids, Rieske KO mouse fibroblasts, CellTiter-Glo (AID 1508586);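 note: z relative to plate mean and SD of compound and empty wells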
[3] = stronger effect = lower value, cell number ratio, induced over uninduced
[4] = measured here: relative caspase fold change +Dox/-Dox
[5] = measured here: total cells with miR-34 induction, stronger effect = lower value
[6] = measured here: total cells without miR-34 induction
[7] = MELAS cybrid survival, CellTiter-Glo 48 h, stronger effect = higher value
[8] = Rieske KO mouse fibroblast survival, CellTiter-Glo 72 h
Note: test concentration not given here.

Structure (SMILES)	fold change [1, 3]	fold change [1, 4]	cell count [1, 5]	cell count [1, 6]	z-score [2, 7]	z-score [2, 8]
O=C1O[C@H](C(O)CO)C(O)C1O (stereo not given in full)	0.859 (inactive)	0.731	8460	9850	-0.207 (inactive)	-0.154
CC(C)OC(=O)C(C)N[P@](=O)(OCC1OC(n2ccc(=O)[nH]c2=O)[C@](C)(F)C1O)Oc1ccccc1 (stereo not given in full)	0.909 (inactive)	0.639	9560	10500	-0.378 (inactive)	0.864
CC1COC(Nc2ccc3ncnc(Nc4ccc(OCc5nccs5)c(Cl)c4)c3c2)=N1 (stereo not given)	0.841 (inactive)	0.704	6940	8260	0.156 (inactive)	-0.466
C#CCNC1CCc2ccccc21 (stereo not given)	1.01 (inactive)	0.344	8040	7960	-0.195 (inactive)	-0.00726
CCNC(=O)CCCC=CCC1C(O)CC(O)C1C=CC(O)CCc1ccccc1 (stereo not given)	0.925 (inactive)	0.991	6700	7250	-0.401 (inactive)	-0.137
CC(CCC(=O)O)[C@@H]1CC[C@H]2[C@@H]3C(O)C[C@@H]4CC(O)CC[C@]4(C)[C@@H]3CC[C@]12C (stereo not given in full)	0.828 (inactive)	0.703	7430	8980	-0.242 (inactive)	0.0686
COc1cc(C=CC(=O)C=C(O)C=Cc2ccc(O)c(OC)c2)ccc1O	0.901 (inactive)	0.689	8110	9000	-0.431 (inactive)	0.0298
CC1(C)OC2C[C@H]3[C@@H]4CCC5=CC(=O)CC[C@]5(C)[C@]4(F)C(O)C[C@]3(C)[C@@]2(C(=O)CCl)O1 (stereo not given in full)	0.851 (inactive)	0.816	4440	5220	-0.306 (inactive)	-0.265
CC1(C)C(OC2OC(C(=O)O)C(O)C(O)C2OC2OC(C(=O)O)C(O)C(O)C2O)CC[C@@]2(C)[C@H]1CC[C@]1(C)[C@H]2C(=O)C=C2[C@H]3C[C@@](C)(C(=O)O)CC[C@]3(C)CC[C@]21C (stereo not given in full)	0.916 (inactive)	0.946	8230	8990	-0.0747 (inactive)	-0.803
CCC(CC)(NC(=O)C(C)C)C(=O)NC(CCCN=C(N)N)C(=O)NC1(C(=O)NC(c2ccc(F)cc2)c2ccc(F)cc2)CCCC1 (stereo not given)	0.936 (inactive)	0.709	9110	9730	-0.415 (inactive)	-0.654
CC1OC(O)C(O)C(O)C1O (stereo not given)	0.984 (inactive)	1	7230	7350	-0.0523 (inactive)	-0.0922
COC1CC2CCC(C)[C@@](O)(O2)C(=O)C(=O)N2CCCCC2C(=O)OC(C(C)CC2CCC(OCCO)C(OC)C2)CC(=O)C(C)C=C(C)C(O)C(OC)C(=O)C(C)CC(C)C=CC=CC=C1C (stereo not given in full)	1.03 (inactive)	1	4550	4420	0.115 (inactive)	1.87
CC1CC[C@H]2C(C)C(O)O[C@H]3O[C@@]4(C)CC[C@@H]1[C@]32OO4 (stereo not given in full)	0.953 (inactive)	0.983	4540	4770	-0.379 (inactive)	0.102
COc1cc(F)c(F)c(Nc2ccc(I)cc2F)c1NS(=O)(=O)C1(CC(O)CO)CC1 (stereo not given)	0.923 (inactive)	0.76	2970	3220	-0.764 (inactive)	-0.645
CC(O)[C@@H]1C(=O)N2C(C(=O)O)=C(SC3CNC(CNS(N)(=O)=O)C3)C(C)[C@@H]12 (stereo not given in full)	0.983 (inactive)	0.831	7900	8030	-0.367 (inactive)	-0.0647
CNC(=C[N+](=O)[O-])NCCSCc1ccc(CN(C)C)o1	0.921 (inactive)	0.82	7800	8470	-0.3 (inactive)	-0.112
COC(=O)NC(C(=O)N1CCCC1c1ncc(-c2ccc(-c3ccc(-c4cnc(C5CCCN5C(=O)C(NC(=O)OC)C(C)C)[nH]4)cc3)cc2)[nH]1)C(C)C (stereo not given)	0.912 (inactive)	0.711	6220	6830	1.19 (inactive)	0.581
CCCCCCOC(=O)N=C(N)c1ccc(NCc2nc3cc(C(=O)N(CCC(=O)OCC)c4ccccn4)ccc3n2C)cc1	0.94 (inactive)	0.85	8810	9380	-0.278 (inactive)	0.124
CCn1cc(NC(=S)Nc2cc(Cl)ccc2OC)c(C(N)=O)n1	0.929 (inactive)	0.479	8480	9130	-0.357 (inactive)	0.0626
COc1ccc(-c2ccc3c(N4CCOCC4C)nc(N4CCOCC4C)nc3n2)cc1CO (stereo not given)	0.853 (inactive)	1.28	2360	2770	5.74 (active)	-3.07
Cc1cc(C)nc(NS(=O)(=O)c2ccc(NC(=S)NC(=O)COc3ccc(Br)cc3Cl)cc2)n1	0.955 (inactive)	1.42	7550	7900	-0.302 (inactive)	-3.08
CNc1nc(-c2ccc3c(N)n[nH]c3c2)cc(N2CC(C(=O)NC3CCCCC3)CCC2C)n1 (stereo not given)	0.8 (inactive)	0.791	6100	7620	0.231 (inactive)	-0.229
O=C(CCCCCCC(=O)Nc1ccc(C2OC(CSc3nc(-c4ccccc4)c(-c4ccccc4)o3)CC(c3ccc(CO)cc3)O2)cc1)NO (stereo not given)	0.92 (inactive)	0.644	6200	6750	-0.366 (inactive)	1.07

Structure (SMILES)	fold change [1, 3]	fold change [1, 4]	cell count [1, 5]	cell count [1, 6]	z-score [2, 7]	z-score [2, 8]
CC(=O)c1cc([N+](=O)[O-])c(Sc2ccc(F)cc2F)s1	0.898 (inactive)	0.374	8140	9060	-0.42 (inactive)	0.533
O=C(NNc1nc2cc(F)ccc2n2cccc12)c1cnccn1	0.939 (inactive)	0.345	2180	2330	1.52 (inactive)	-2.55
CNC(=O)C(Cc1ccccc1)NC(=O)C(CC(C)C)C(CSc1cccs1)C(=O)NO (stereo not given)	0.843 (inactive)	0.442	6630	7870	0.43 (inactive)	1.14
CC#C[C@@]1(O)CC[C@H]2[C@@H]3CCC4=CC(=O)CCC4=C3C(c3ccc(N(C)C)cc3)C[C@@]21C (stereo not given in full)	0.891 (inactive)	1.53	6640	7460	-0.469 (inactive)	0.644
CC(C)c1nc(N(C)S(C)(=O)=O)nc(-c2ccc(F)cc2)c1C=CC(O)CC(O)CC(=O)O (stereo not given)	0.92 (inactive)	0.647	8010	8710	0.606 (inactive)	-0.0253
C=CC1=C(C(=O)O)N2C(=O)[C@H](NC(=O)C(=NO)c3csc(N)n3)[C@H]2SC1	0.881 (inactive)	1.23	7750	8790	-0.382 (inactive)	0.812
COC1C(O)CC(=O)OC(C)CC=CC=CC(OC2CCC(N(C)C)C(C)O2)C(C)CC(CC=O)C1OC1OC(C)C(OC2C[C@](C)(O)C(O)C(C)O2)C(N(C)C)C1O (stereo not given in full)	0.934 (inactive)	0.625	8350	8940	-0.212 (inactive)	-0.158
COc1cc(=C2C=c3ccccc3=N2)[nH]c1=Cc1[nH]c(C)cc1C	1.1 (inactive)	0.895	1770	1620	2.25 (active)	-2.31
CCC(C(C)O)n1ncn(-c2ccc(N3CCN(c4ccc(OCC5CO[C@@](Cn6cncn6)(c6ccc(F)cc6F)C5)cc4)CC3)cc2)c1=O (stereo not given in full)	1.04 (inactive)	0.726	4300	4130	-0.325 (inactive)	0.236
CC(=CC(=O)OCCCCCCCCC(=O)O)CC1OC[C@H](CC2O[C@H]2C(C)C(C)O)C(O)C1O (stereo not given in full)	0.939 (inactive)	0.638	8270	8800	0.679	5.51
C=C1C(=O)[C@@]23C(O)[C@H]1CCC2[C@]12CO[C@]3(O)C(O)[C@@H]1C(C)(C)CCC2O (stereo not given in full)	0.94 (inactive)	0.647	8410	8940	-0.553 (inactive)	-0.438
O=S(=O)(NCCNCC=Cc1ccc(Br)cc1)c1cccc2cnccc12	0.834 (inactive)	0.904	8100	9710	-0.305 (inactive)	0.0221
CC1O[C@@H](OC2C(Oc3cc(O)c(C(=O)CCc4ccc(O)cc4)c(O)c3)OC(CO)C(O)C2O)C(O)C(O)C1O (stereo not given in full)	0.973 (inactive)	0.587	8080	8300	-0.155 (inactive)	-0.191
CS(=O)(=O)c1ccc(C(O)C(CO)NC(=O)C(Cl)Cl)cc1 (stereo not given)	0.959 (inactive)	1.06	8650	9010	-0.348 (inactive)	0.589
CC1OC(OC2C(Oc3cc(O)c4c(c3)OC(c3ccc(O)cc3)CC4=O)OC(CO)C(O)C2O)C(O)C(O)C1O (stereo not given)	1 (inactive)	0.741	8310	8300	-0.421 (inactive)	-0.0851
CCNC(=O)C1OC(n2cnc3c(N)nc(NCCc4ccc(CCC(=O)O)cc4)nc32)C(O)C1O (stereo not given)	1.01 (inactive)	0.733	7450	7360	0.177 (inactive)	-0.329
COC(c1ccccc1)(c1ccccc1)C(Oc1nc(C)cc(C)n1)C(=O)O (stereo not given)	0.951 (inactive)	0.955	7820	8220	-0.106 (inactive) and 0.539 (inactive)	0.0441 and -0.167
CCOc1cc2ncc(C#N)c(Nc3ccc(F)c(Cl)c3)c2cc1NC(=O)C=CCN(C)C	0.915 (inactive)	1.02	681	744	1.18 (inactive)	0.656
Cc1nc(NC(=O)N2CCCC2C(N)=O)sc1-c1csc(C(C)(C)C)n1 (stereo not given)	0.968 (inactive)	0.607	6880	7100	-0.368 (inactive)	0.104
Cc1cc(Nc2ccc(NC(=O)c3ccc(Nc4ccnc5ccccc45)cc3)cc2)nc(N)n1	0.978 (inactive)	0.411	6080	6210	-0.384 (inactive)	-1.35
C#C[C@@]1(O)CC[C@H]2[C@@H]3CCC4=CC(=O)CC[C@@H]4[C@@H]3CC[C@@]21CC	0.929 (inactive)	0.428	7310	7880	-0.214 (inactive)	0.0474
Cc1cnc(NC(=O)Nc2cc(Br)c(C)cc2OCC2CNCCO2)cn1 (stereo not given)	1.11 (inactive)	0.742	1910	1730	0.916 (inactive)	-0.0359

From PubChem BioAssay
